Source: PubChem BioAssay (NCI)
“And” between values parts separate entries of the source, which are not always exact repeats. Identical values can stand only once. The panel holds about 83,000 compounds, 20% with a hit somewhere; the sample as a whole holds those more often.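 Cells were grown in 96-well plates and exposed to the test compound at a single concentration for 48 hours; results are reported as percent growth, with values below 10 considered active.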 Unmarked numbers belong to inactive results. The source made the active and inactive calls. Starred links: 1 amine or outer side, 2 acyl side, 3 side chain; linkers in the order of their positions; H or OH if unused. Positions of bridges follow the written chain, without caps; N, C: chain ends. Non-standard residues stand in square brackets, D forms with d. Residues, ends and D or L forms follow the SMILES beside them. Chains are numbered I, II in the order given. Actinocin(9to1) = Cc1c2oc3c(C)ccc(C(=O)[*:1])c3nc-2c(C(=O)[*:2])c(N)c1=O; aThr = C[C@H](O)[C@H](N)C(=O)O; NMeV = CN[C@H](C(=O)O)C(C)C; Sar = CNCC(=O)O

Experiments:
Assay in all cases: NCI-60 one-dose screen, 48 h (100 = growth as untreated, 0 = no growth, -100 = all killed)
[1] = test system: NCI-H23 lung
[2] = test system: NCI-H226 lung
[3] = test system: NCI-H322M lung
[4] = test system: HOP-62 NSCLC
[5] = test system: NCI-H460 lung
[6] = test system: HOP-92 NSCLC
[7] = test system: NCI-H522 lung
[8] = test system: A549/ATCC NSCLC
[9] = test system: 786-0 renal
[10] = test system: COLO 205 colon

## Cc1c2oc3c(C)ccc(C(=O)N[C@@H]4C(=O)N[C@H](C(C)C)C(=O)N5CCC[C@H]5C(=O)N(C)CC(=O)N(C)[C@@H](C(C)C)C(=O)O[C@H]4C)c3nc-2c(C(=O)N[C@@H]2C(=O)N[C@H](C(C)C)C(=O)N3CCC[C@H]3C(=O)N(C)CC(=O)N(C)[C@@H](C(C)C)C(=O)O[C@H]2C)c(N)c1=O (I: [aThr][dV]P[Sar][NMeV] / II: [aThr][dV]P[Sar][NMeV]; ester I:1-I:C, II:1-II:C; linker I:N-II:N via Actinocin(9to1))
[1]; 0.0025 µM
  growth: 53.2%
[1]; 10 µM
  growth: -50.9% (active)
[2]; 0.0025 µM
  growth: 57.3%
[2]; 10 µM
  growth: -12.4% (active)
[3]; 0.0025 µM
  growth: 64.7%
[3]; 10 µM
  growth: 7.68% (active)
[4]; 0.0025 µM
  growth: 41.2%
[4]; 10 µM
  growth: -16.9% (active)
[5]; 0.0025 µM
  growth: 16.7%
[5]; 10 µM
  growth: -22.4% (active)
[6]; 0.0025 µM
  growth: 50.7%
[6]; 10 µM
  growth: -16.3% (active)
[7]; 0.0025 µM
  growth: 33.9%
[7]; 10 µM
  growth: -38.4% (active)
[8]; 0.0025 µM
  growth: 36.8%
[8]; 10 µM
  growth: -38.9% (active)
[9]; 0.0025 µM
  growth: 41.8%
[9]; 10 µM
  growth: -3.24% (active)
[10]; 0.0025 µM
  growth: 44.2%
[10]; 10 µM
  growth: -56.7% (active)

## Nc1ccc2cc(Br)c3ccccc3c2c1
[1]; 10 µM
  growth: 69.5%
[2]; 10 µM
  growth: 59.4%
[3]; 10 µM
  growth: 64.7%
[4]; 10 µM
  growth: 80.9%
[5]; 10 µM
  growth: 54.1%
[6]; 10 µM
  growth: 75.3%
[7]; 10 µM
  growth: 86.9%
[8]; 10 µM
  growth: 63%
[9]; 10 µM
  growth: 54.8%
[10]; 10 µM
  growth: 115%

## CCCCCCCCCCCCCCCCCN
[1]; 10 µM
  growth: 106%
[2]; 10 µM
  growth: 111%
[3]; 10 µM
  growth: 110%
[4]; 10 µM
  growth: 87.7%
[5]; 10 µM
  growth: 102%
[6]; 10 µM
  growth: 67%
[7]; 10 µM
  growth: 101%
[8]; 10 µM
  growth: 105%
[9]; 10 µM
  growth: 105%
[10]; 10 µM
  growth: 99.8%

## BrC/C=C/C[P+](c1ccccc1)(c1ccccc1)c1ccccc1
[1]; 10 µM
  growth: 84.2%
[2]; 10 µM
  growth: 76.2%
[3]; 10 µM
  growth: 96.5%
[4]; 10 µM
  growth: 27.4%
[5]; 10 µM
  growth: 57.4%
[6]; 10 µM
  growth: 60.4%
[7]; 10 µM
  growth: 40%
[8]; 10 µM
  growth: 44%
[9]; 10 µM
  growth: 46.2%
[10]; 10 µM
  growth: 16.5%

## Cc1cc(NCCCN(C)C)c2ccc3c(ccc4c(NCCCN(C)C)cc(C)nc43)c2n1
[1]; 10 µM
  growth: -45.2% (active)
[2]; 10 µM
  growth: -56.6% (active)
[3]; 10 µM
  growth: -40.7% (active)
[4]; 10 µM
  growth: -22.3% (active)
[5]; 10 µM
  growth: -77.7% (active)
[6]; 10 µM
  growth: -51.2% (active)
[7]; 10 µM
  growth: -72.8% (active)
[8]; 10 µM
  growth: -22.4% (active)
[9]; 10 µM
  growth: -35.2% (active)
[10]; 10 µM
  growth: -82.8% (active)

## O=c1[nH]cc(F)c(=O)[nH]1
[1]; 10 µM
  growth: 55% and 55.2%
[1]; 25 µM
  growth: 39%
[1]; 50 µM
  growth: 41.6%
[2]; 10 µM
  growth: 85.2% and 94.1%
[2]; 25 µM
  growth: 69.5%
[3]; 10 µM
  growth: 62.5% and 58.5%
[3]; 25 µM
  growth: 59.5%
[3]; 50 µM
  growth: 48.6%
[4]; 10 µM
  growth: 46.6% and 82.3%
[4]; 25 µM
  growth: 47.8%
[4]; 50 µM
  growth: 42.4%
[5]; 10 µM
  growth: 16% and 20%
[5]; 25 µM
  growth: 13%
[5]; 50 µM
  growth: 13.9%
[6]; 10 µM
  growth: 87.3% and 49.3%
[6]; 25 µM
  growth: 50.6%
[6]; 50 µM
  growth: 75.7%
[7]; 10 µM
  growth: 62.1% and 62.2%
[7]; 25 µM
  growth: 58%
[8]; 10 µM
  growth: -11.5% (active)
[8]; 25 µM
  growth: 34.2%
[8]; 50 µM
  growth: 31.2%
[9]; 10 µM
  growth: 64.2% and 62.2%
[9]; 25 µM
  growth: 48.7%
[9]; 50 µM
  growth: 59%
[10]; 10 µM
  growth: 51.4% and 39.4%
[10]; 25 µM
  growth: 40.2%
[10]; 50 µM
  growth: 33.5%
